From PubChem BioAssay AID1159580 (chemical genetic matrix, 2015)
Where “and” joins values, the source holds several entries; their conditions need not be identical. Identical values can stand only once. Screen size: about 5,500 compounds; about 2,000 (36%) were called active. Another 18% or so got no clear call; they are omitted. Cut-off read from the data, not from the text of the source: active = normalized growth mostly below about 0.91 (no sharp cut-off); inconclusive = no clear call, values can overlap the other calls; inactive = mostly above about 0.92. Some of the results follow.

Test: chemical genetic growth profiling, strain panel (AID 1159580);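 note: tested at 20 µM; growth read once vehicle control cultures reached saturation at 30 °C; 1 = growth at the plate median or of vehicle wells; lower values mean less growth of the strain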
Details: S. cerevisiae deletion strains, growth OD

Measured: normalized growth

CC1=C(/C=C/C(C)=C/C=C/C(C)=C/C=C/C=C(C)/C=C/C=C(C)/C=C/C2=C(C)CCCC2(C)C)C(C)(C)CCC1
inactive: locus YAL021C, strain ccr4, stronger effect = lower value 0.978 | locus YAL026C, strain drs2, stronger effect = lower value 0.997 | locus YAL030W, strain snc1, stronger effect = lower value 0.995 | locus YBL061C, strain skt5, stronger effect = lower value 0.997 | locus YBR021W, strain FUR4, stronger effect = lower value 0.99 | locus YBR023C, strain chs3, stronger effect = lower value 0.992 | locus YBR171W, strain sec66, stronger effect = lower value 0.977 | locus YBR229C, strain ROT2, stronger effect = lower value 1.01 | locus YBR231C, strain swc5, stronger effect = lower value 1.02 | locus YBR279W, strain paf1, stronger effect = lower value 0.987 | locus YCL011C, strain gbp2, stronger effect = lower value 0.997 | locus YCL016C, strain dcc1, stronger effect = lower value 1.01 | locus YCL029C, strain bik1, stronger effect = lower value 1.02 | locus YCL061C, strain MRC1, stronger effect = lower value 0.995 | locus YCL069W, strain vba3, stronger effect = lower value 0.997 | locus YCR088W, strain abp1, stronger effect = lower value 0.995 | locus YDL005C, strain med2, stronger effect = lower value 0.998 | locus YDL035C, strain GPR1, stronger effect = lower value 1 | locus YDL040C, strain nat1, stronger effect = lower value 0.995 | locus YDL074C, strain BRE1, stronger effect = lower value 1 | locus YDL101C, strain DUN1, stronger effect = lower value 1.01 | locus YDL134C, strain PPH21, stronger effect = lower value 1.01 | locus YDL185W, strain tfp1, stronger effect = lower value 1.02 | locus YDL192W, strain arf1, stronger effect = lower value 1.02 | locus YDR001C, strain nth1, stronger effect = lower value 0.987 | locus YDR069C, strain doa4, stronger effect = lower value 0.994 | locus YDR101C, strain arx1, stronger effect = lower value 0.982 | locus YDR137W, strain rgp1, stronger effect = lower value 0.964 | locus YDR150W, strain NUM1, stronger effect = lower value 1.01 | locus YDR159W, strain sac3, stronger effect = lower value 1.01 | locus YDR162C, strain NBP2, stronger effect = lower value 1.02 | locus YDR195W, strain ref2 0.999 | locus YDR297W, strain sur2, stronger effect = lower value 1.02 | locus YDR318W, strain mcm21, stronger effect = lower value 1.01 | locus YDR334W, strain swr1, stronger effect = lower value 0.99 | locus YDR335W, strain msn5, stronger effect = lower value 0.997 | locus YDR388W, stronger effect = lower value 1.01 | locus YDR392W, strain spt3, stronger effect = lower value 0.982 | locus YDR502C, strain sam2, stronger effect = lower value 0.993 | locus YEL003W, strain gim4, stronger effect = lower value 1.02 | locus YEL037C, strain rad23, stronger effect = lower value 0.999 | locus YEL061C, strain CIN8 (second series), stronger effect = lower value 0.997 | locus YEL061C, strain CIN8, stronger effect = lower value 1.01 | locus YER015W, strain faa2, stronger effect = lower value 0.973 | locus YER016W, strain bim1, stronger effect = lower value 1 | locus YER110C, stronger effect = lower value 1 | locus YER111C, strain swi4, stronger effect = lower value 0.983 | locus YER155C, strain BEM2 (second series), stronger effect = lower value 1.04 | locus YER155C, strain BEM2, stronger effect = lower value 1.01 | locus YER167W, strain BCK2, stronger effect = lower value 1.01 | locus YFR010W, strain ubp6, stronger effect = lower value 1 | locus YGL078C, strain dbp3, stronger effect = lower value 0.996 | locus YGL086W, strain mad1, stronger effect = lower value 1.01 | locus YGL167C, strain pmr1, stronger effect = lower value 0.992 | locus YGL173C, strain kem1, stronger effect = lower value 1 | locus YGL227W, strain vid30, stronger effect = lower value 0.99 | locus YGL240W, strain doc1, stronger effect = lower value 1.02 | locus YGL248W, strain PDE1, stronger effect = lower value 1.01 | locus YGL253W, strain hxk2, stronger effect = lower value 0.949 | locus YGR135W, strain pre9, stronger effect = lower value 1.03 | locus YGR229C, strain SMI1, stronger effect = lower value 1 | locus YGR252W, strain gcn5, stronger effect = lower value 0.998 | locus YHR013C, strain ard1, stronger effect = lower value 0.967 | locus YHR027C, strain rpn1, stronger effect = lower value 1.01 | locus YHR030C, strain SLT2, stronger effect = lower value 1.02 and 1.01 | locus YHR079C, strain IRE1 (second series), stronger effect = lower value 1 | locus YHR079C, strain IRE1, stronger effect = lower value 1.04 | locus YHR094C, strain hxt1, stronger effect = lower value 0.999 | locus YHR129C, strain ARP1, stronger effect = lower value 1.01 | locus YHR142W, strain chs7, stronger effect = lower value 0.967 | locus YHR200W, strain rpn10, stronger effect = lower value 1.01 | locus YIL066C, strain RNR3, stronger effect = lower value 1.01 | locus YIL073C, strain SPO22, stronger effect = lower value 1.07 | locus YIL125W, strain kgd1, stronger effect = lower value 0.998 | locus YIR030C, strain dcg1, stronger effect = lower value 1 | locus YJL092W, strain hpr5, stronger effect = lower value 0.992 | locus YJL095W, strain BCK1 (second series), stronger effect = lower value 0.989 | locus YJL095W, strain BCK1, stronger effect = lower value 1.03 and 1.02 | locus YJL115W, strain asf1, stronger effect = lower value 0.996 | locus YJL129C, strain trk1, stronger effect = lower value 0.969 | locus YJL134W, strain LCB3, stronger effect = lower value 1.01 | locus YJL154C, strain vps35, stronger effect = lower value 0.999 | locus YJL164C, strain tpk1, stronger effect = lower value 1.01 | locus YJL166W, strain qcr8, stronger effect = lower value 0.955 | locus YJL168C, strain set2, stronger effect = lower value 1 | locus YJL187C, strain SWE1 (second series), stronger effect = lower value 1.01 | locus YJL187C, strain SWE1, stronger effect = lower value 0.995 | locus YJR043C, strain POL32, stronger effect = lower value 1.01 | locus YJR066W, strain TOR1, stronger effect = lower value 0.974 | locus YKL009W, strain mrt4, stronger effect = lower value 0.941 | locus YKL068W, stronger effect = lower value 1.01 | locus YKL085W, strain MDH1 (second series), stronger effect = lower value 0.983 | locus YKL085W, strain MDH1, stronger effect = lower value 0.983 | locus YKL160W, strain elf1, stronger effect = lower value 0.927 | locus YKR001C, strain vps1, stronger effect = lower value 0.986 | locus YKR026C, strain gcn3, stronger effect = lower value 0.987 | locus YKR091W, strain srl3, stronger effect = lower value 0.991 | locus YLL001W, strain dnm1, stronger effect = lower value 0.926 | locus YLL026W, stronger effect = lower value 0.999 | locus YLL041C, strain sdh2, stronger effect = lower value 1.03 | locus YLR027C, strain aat2, stronger effect = lower value 0.998 | locus YLR039C, strain RIC1, stronger effect = lower value 0.996 | locus YLR058C, strain SHM2, stronger effect = lower value 1.01 | locus YLR102C, strain apc9, stronger effect = lower value 0.997 | locus YLR113W, strain HOG1, stronger effect = lower value 1.02 | locus YLR221C, strain rsa3, stronger effect = lower value 0.977 | locus YLR258W, strain gsy2, stronger effect = lower value 1.02 | locus YLR262C, strain YPT6 (second series), stronger effect = lower value 0.941 | locus YLR262C, strain YPT6, stronger effect = lower value 0.982 | locus YLR268W, strain sec22, stronger effect = lower value 0.992 | locus YLR320W, strain mms22, stronger effect = lower value 0.994 | locus YLR330W, strain CHS5, stronger effect = lower value 1.01 | locus YLR342W, strain FKS1 (second series), stronger effect = lower value 1.01 | locus YLR342W, strain FKS1, stronger effect = lower value 0.981 | locus YLR357W, strain rsc2, stronger effect = lower value 0.957 | locus YLR370C, strain arc18, stronger effect = lower value 1 | locus YLR371W, strain rom2, stronger effect = lower value 1 | locus YLR384C, strain iki3, stronger effect = lower value 1 | locus YLR418C, strain cdc73, stronger effect = lower value 0.993 | locus YML016C, strain PPZ1, stronger effect = lower value 1 | locus YML032C, strain rad52, stronger effect = lower value 1 | locus YML120C, strain ndi1, stronger effect = lower value 0.962 | locus YML124C, strain tub3, stronger effect = lower value 1 | locus YMR058W, strain fet3, stronger effect = lower value 0.985 | locus YMR078C, strain ctf18, stronger effect = lower value 1.03 | locus YMR125W, strain sto1, stronger effect = lower value 0.929 | locus YMR129W, stronger effect = lower value 0.996 | locus YMR205C, strain PFK2, stronger effect = lower value 0.934 | locus YMR223W, strain ubp8, stronger effect = lower value 1.01 | locus YMR231W, strain pep5, stronger effect = lower value 0.997 | locus YMR263W, strain SAP30, stronger effect = lower value 1.02 | locus YMR307W, strain GAS1, stronger effect = lower value 1.06 | locus YNL067W, strain RPL9B, stronger effect = lower value 1.01 | locus YNL071W, strain lat1, stronger effect = lower value 0.984 | locus YNL153C, strain GIM3, stronger effect = lower value 1.01 | locus YNL183C, strain NPR1, stronger effect = lower value 0.97 | locus YNL209W, strain ssb2, stronger effect = lower value 0.997 | locus YNL233W, strain BNI4, stronger effect = lower value 1.01 | locus YNL248C, strain rpa49, stronger effect = lower value 0.906 | locus YNL250W, strain rad50, stronger effect = lower value 1.02 | locus YNL271C, strain bni1, stronger effect = lower value 0.997 | locus YNL298W, strain CLA4, stronger effect = lower value 0.991 | locus YNL307C, strain MCK1, stronger effect = lower value 1.01 | locus YNL322C, strain KRE1 (second series), stronger effect = lower value 0.993 | locus YNL322C, strain KRE1, stronger effect = lower value 1.01 | locus YNR049C, strain mso1, stronger effect = lower value 1.01 | locus YNR052C, strain pop2, stronger effect = lower value 1 | locus YOL006C, strain TOP1, stronger effect = lower value 1.01 | locus YOL012C, strain htz1 1.24 | locus YOL147C, strain pex11, stronger effect = lower value 1.01 | locus YOR001W, strain rrp6, stronger effect = lower value 1.07 | locus YOR061W, strain CKA2, stronger effect = lower value 1.01 | locus YOR069W, strain VPS5, stronger effect = lower value 1.01 | locus YOR070C, strain gyp1, stronger effect = lower value 1 | locus YOR080W, strain dia2, stronger effect = lower value 0.996 | locus YOR083W, strain WHI5, stronger effect = lower value 0.94 | locus YOR106W, strain vam3, stronger effect = lower value 0.922 | locus YOR136W, strain idh2, stronger effect = lower value 1.02 | locus YOR144C, strain elg1, stronger effect = lower value 1 | locus YOR184W, strain ser1, stronger effect = lower value 1.01 | locus YOR231W, strain MKK1, stronger effect = lower value 1.02 | locus YOR265W, strain rbl2, stronger effect = lower value 0.992 | locus YOR270C, strain vph1, stronger effect = lower value 0.875 | locus YOR290C, strain snf2, stronger effect = lower value 0.953 | locus YOR316C, strain cot1, stronger effect = lower value 1 | locus YPL051W, strain arl3, stronger effect = lower value 1.02 | locus YPL078C, strain atp4, stronger effect = lower value 0.931 | locus YPL106C, strain sse1, stronger effect = lower value 1.03 | locus YPL240C, strain hsp82, stronger effect = lower value 1 | locus YPL241C, strain CIN2, stronger effect = lower value 1.01 | locus YPL256C, strain CLN2, stronger effect = lower value 0.994 | locus YPR119W, strain clb2, stronger effect = lower value 1.01 | locus YPR141C, strain kar3, stronger effect = lower value 1.01 | locus YPR163C, strain tif3, stronger effect = lower value 1 | locus YPR167C, strain met16, stronger effect = lower value 1.01 | strain wtn01, stronger effect = lower value 0.991
active: locus YBR009C, strain hhf1, stronger effect = lower value 1.1 [resistant]
